# Source: PubChem BioAssay AID1942 (Johns Hopkins Ion Channel Center, 2009)
# Screen size: about 2,400 compounds; about 580 (24%) were called active. Not all results are given here. Unmarked numbers belong to inactive results.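 Rule for the calls: active = activity change at or above the mean plus 3 SD of buffer wells without dofetilide, per plate; inactive = the rest.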
# Target: Potassium voltage-gated channel subfamily KQT member 2 (Rattus norvegicus) (UniProt O88943)
# Assay: KCNQ2 potentiation in CHO cells – cell-based, FluxOR thallium flux, counter-screen for hERG block protector project, confirmation (AID 1942);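 note: normalized value minus buffer-control mean plus three SD of buffer wells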
# Details: FluxOR thallium flux fluorescence, at 10 µM, active compounds read high
# Sequence of Potassium voltage-gated channel subfamily KQT member 2 (Rattus norvegicus) (O88943 whole entry, looked up): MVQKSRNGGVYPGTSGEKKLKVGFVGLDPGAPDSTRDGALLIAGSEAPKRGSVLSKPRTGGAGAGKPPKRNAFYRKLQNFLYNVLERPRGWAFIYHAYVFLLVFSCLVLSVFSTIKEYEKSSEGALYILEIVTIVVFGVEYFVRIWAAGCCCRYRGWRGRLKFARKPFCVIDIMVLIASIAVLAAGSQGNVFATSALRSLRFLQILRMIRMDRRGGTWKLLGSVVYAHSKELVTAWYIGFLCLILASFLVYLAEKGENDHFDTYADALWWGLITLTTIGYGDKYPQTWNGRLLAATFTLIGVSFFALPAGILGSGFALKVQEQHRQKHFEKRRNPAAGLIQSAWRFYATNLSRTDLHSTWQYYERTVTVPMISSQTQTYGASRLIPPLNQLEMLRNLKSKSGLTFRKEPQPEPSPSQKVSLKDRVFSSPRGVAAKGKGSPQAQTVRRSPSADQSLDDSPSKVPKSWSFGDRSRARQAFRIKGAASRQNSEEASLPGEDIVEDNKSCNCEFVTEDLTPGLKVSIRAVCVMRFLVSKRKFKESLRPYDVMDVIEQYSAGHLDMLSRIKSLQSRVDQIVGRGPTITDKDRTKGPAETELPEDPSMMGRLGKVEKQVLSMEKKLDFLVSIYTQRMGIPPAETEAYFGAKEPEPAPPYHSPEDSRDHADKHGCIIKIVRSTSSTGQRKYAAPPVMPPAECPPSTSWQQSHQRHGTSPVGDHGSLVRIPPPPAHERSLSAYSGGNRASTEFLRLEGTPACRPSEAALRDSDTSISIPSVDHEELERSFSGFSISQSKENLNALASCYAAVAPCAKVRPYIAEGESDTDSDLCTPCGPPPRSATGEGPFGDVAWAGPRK
row,SMILES,"activity change, less the hit threshold"
1,CC1CCc2sc(-c3n[nH]c(=S)o3)cc2C1 (configuration not stated),20.7% (active)
2,Cc1ccnc(SCCn2c(N3CC(C)OC(C)C3)nc3c2c(=O)n(C)c(=O)n3C)n1 (configuration not stated),-16.5%
3,COc1cccc(CCNS(=O)(=O)CCNC(=O)c2cccc(OC)c2)c1,-13.6%
4,CC1Cc2cc(S(=O)(=O)NCc3ccccc3)ccc2N1C(=O)C1CCC1 (configuration not stated),-20.4%
5,Cc1cc(S(=O)(=O)N2CCOCC2)ccc1OCC(=O)NCc1ccco1,-12.9%
6,O=C(Nc1ccc(N2CCN(C(=O)c3ccc(Cl)cc3)CC2)cc1)c1ccc([N+](=O)[O-])o1,-6.1%
7,Cc1noc(C)c1-c1nnc(-c2ccc(C(F)(F)F)cc2)o1,-9.9%
8,Cc1sc2nc(CN3CCOCC3)[nH]c(=S)c2c1C,93.4% (active)
9,Cc1ccc(/C=C(\NC(=O)c2ccccc2)C(=O)N2CCCCC2)cc1,-24.3%
10,CCCN(CC(=O)Nc1ccccc1C)C(=O)CCl,-25.4%
11,COc1ccc(-c2oc3ccccc3c(=O)c2OC(C)=O)cc1,7.3% (active)
12,CC12CCC(C/C1=N\N=C1\NC(=O)/C(=C\c3ccc(Cl)cc3)S1)C2(C)C (configuration not stated),4.4% (active)
13,COc1ccc(C)cc1NC(=O)C(=O)NNC(=O)c1ccco1,73.2% (active)
14,O=C1c2ccccc2C(=O)N1Cc1ccco1,-11.8%
15,O=C(COc1ccc2ccccc2c1Br)Nc1cccnc1,-22.1%
16,COC(=O)Cc1[nH]n(-c2nc3ccccc3s2)c(=O)c1C(C)=Nc1ccc(C)cc1,-15.8%
17,S=C(N/N=C/c1ccc(Cl)cc1)N1CCOCC1,-26.9%
18,O=c1[nH]c(=S)[nH]c2c1C(c1ccc(Br)cc1)c1c([nH]c(=S)[nH]c1=O)O2,-17.1%
19,Cc1cc(-c2cccc(Br)c2)c(C#N)c(N)n1,-13.8%
20,O=c1c2ccccc2[nH]c(=S)n1CCC1=CCCCC1,18% (active)
21,COc1ccccc1NC(=O)C1CCCN1C(=O)NCc1ccccc1 (configuration not stated),-24.2%

row,SMILES,"activity change, less the hit threshold"
1,O=c1c2cc(Cl)ccc2nc(-c2ccccc2)n1O,27.1% (active)
2,CCCCSc1nnc(CCC)n1N,-8.4%
3,CC(C)CN(C(=O)COC(=O)CNC(=O)c1ccccc1F)c1c(N)n(Cc2ccccc2)c(=O)[nH]c1=O,-7.7%
4,Fc1ccc2c(c1)C(c1ccncc1)=NNC(c1cccnc1)=N2,-6.5%
5,COc1cc(C2c3c(n[nH]c3C)C(=O)N2c2ccc(C)cc2)ccc1O (configuration not stated),-19.5%
6,Oc1ccc(Cl)cc1C1=NNC(c2cccs2)C1 (configuration not stated),9.1% (active)
7,COC(=O)c1sc(NC(=S)NC(=O)c2ccc(C)cc2)nc1C,-13.3%
8,Cc1cc2[nH]c(=O)c(=O)[nH]c2cc1S(=O)(=O)N1CCN(c2cccc(C)c2C)CC1,-10.5%
9,O=[N+]([O-])c1ccc(S(=O)(=O)Nc2ccc(S(=O)(=O)N3CCCC3)cc2)cc1,-23.3%
10,O=C(O)CC1S/C(=N/N=C/c2ccc(-c3ccccc3[N+](=O)[O-])o2)NC1=O (configuration not stated),-23.4%
11,CC(=O)n1nc(-c2ccncc2)nc1SCC(=O)Nc1cccc(Cl)c1,-21.7%
12,COc1cc(-c2nnc(SCC(=O)O)n2-c2ccccc2)cc(OC)c1OC,-13.9%
13,O=C(Nc1nc2c(F)cc(F)cc2s1)C1COc2ccccc2O1 (configuration not stated),-25.7%
14,C/C(=N\Nc1nc(C)c(C)s1)c1ccc([N+](=O)[O-])cc1,17% (active)
15,S=c1[nH]nc(CSc2nc3ccccc3s2)n1C1CCCCC1,-2.2%
16,CCOC(=O)Cc1csc(NC(=S)NC(=O)c2ccc(C)cc2)n1,-3.1%
17,CSC(=S)N/N=C(\C)c1ccccc1,42.3% (active)
18,S=c1nc(C2CC2)[nH]c2ccccc12,35.2% (active)
19,Cc1ccc(C(=O)CC(=O)COc2ccc(Cl)cc2C)cc1,-1.4%
20,Cc1ccc(C)c(NC(=S)c2nc3ccccc3s2)c1,-7.6%
21,O=C(CS(=O)(=O)Cc1ccccc1)Nc1ccc(Cl)cn1,-21.6%

row,SMILES,"activity change, less the hit threshold"
1,O=C(NC(=S)Nc1ccccc1Cl)c1csnn1,71.3% (active)
2,O=C(Nc1nnc(C2=COCCO2)o1)c1ccc(Br)cc1,-2.3%
3,COc1cc(/C=C2/OC(=O)c3cc([N+](=O)[O-])ccc32)cc(OC)c1OC,-15.4%
4,CN(C(=S)NC(=O)c1ccc(Cl)cc1)C1CCCCC1,4.8% (active)
5,COC(=O)C1=NN(C(=O)c2ccc(Cl)cc2)C(O)(c2ccccc2)C1 (configuration not stated),76.9% (active)
6,CC1CCN(C(=S)NC(=O)c2cccs2)CC1,2.2% (active)
7,CCN(CC)C(=S)NC(=O)c1ccc(F)cc1,-10.2%
8,CCOc1cc(NC(=S)N2CCC(C(N)=O)CC2)c(C(=O)OC)cc1OCC,-11.5%
9,Cc1ccc(NC(=O)C(=O)NNC(=O)c2cccs2)cc1,60.8% (active)
10,CCc1ccc(NC(=S)Nc2cccc(OC)c2)cc1,-15.5%
11,CN(Cc1ccsc1)C(=O)CCc1nnc(Cc2c[nH]c3ccccc23)o1,-10.9%
12,COc1cc2c(cc1OC)C(c1ccc([N+](=O)[O-])cc1)N(C(C)=O)CC2 (configuration not stated),-27%
13,Cc1cccc(Cn2c(O)c(N=NC(=S)Nc3ccccc3F)c3ccccc32)c1,-22.3%
14,CN(C)/C(=N\S(=O)(=O)c1ccccc1)c1ccc(F)cc1,-9.6%
15,Cc1cc(C(F)(F)F)n(-c2ccc(N)cc2)n1,-13.2%
16,Oc1c(Cl)cc(Cl)cc1Sc1cc(Cl)cc(Cl)c1O,-1.7%
17,C=CCn1c(-c2cc(-c3ccc(C)cc3)nc3ccccc23)n[nH]c1=S,-9.8%
18,CCn1c(O)c(N=NC2=NC(=O)CS2)c2ccccc21,-5.8%
19,Cc1ccc(C(C#N)c2ccc3c(C(F)(F)F)cc(C(F)(F)F)nc3n2)cc1 (configuration not stated),-5.9%
20,CCOC(=O)Cc1csc(NC(=S)NC(=O)c2ccccc2C)n1,3.3% (active)
